Data on 91 compounds can be found in PubChem BioAssay AID588726 (The Scripps Research Institute Molecular Screening Center, 2011).

Structures are written as SMILES. Among all 360,000 compounds or so, about 8,200 (2.3%) were called active. Rule as the data show it: active = inhibition above about 27%; inactive = the rest. What follows is part of a selection rich in actives, with near analogues and random picks from the rest.

Sequence of Fructose-bisphosphate aldolase (Mycobacterium tuberculosis (strain ATCC 25618 / H37Rv)) (P9WQA3 whole entry, looked up): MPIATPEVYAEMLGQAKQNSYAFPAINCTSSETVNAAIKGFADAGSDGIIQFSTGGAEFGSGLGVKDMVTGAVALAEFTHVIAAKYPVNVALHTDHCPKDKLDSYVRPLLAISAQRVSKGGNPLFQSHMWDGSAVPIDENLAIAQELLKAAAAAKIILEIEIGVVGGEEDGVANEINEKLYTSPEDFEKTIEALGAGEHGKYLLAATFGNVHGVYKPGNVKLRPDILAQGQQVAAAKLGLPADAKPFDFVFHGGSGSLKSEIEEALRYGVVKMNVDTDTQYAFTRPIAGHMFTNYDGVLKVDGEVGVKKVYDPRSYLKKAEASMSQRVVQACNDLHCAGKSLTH

This assay concerns the target Fructose-bisphosphate aldolase (Mycobacterium tuberculosis (strain ATCC 25618 / H37Rv)) (UniProt P9WQA3). Briefly: M. tuberculosis aldolase activity blockers – biochemical, fluorescence, strain H37Rv, primary screen (AID 588726).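 Also: 0% = vehicle and 100% = reference inhibitor.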 The note with it: purified M. tuberculosis FBA, fluorescence read-out, at 1 µM, active compounds read high.
Regarding `O=S(=O)(c1ccc(Cl)cc1)c1nc(-c2ccccc2F)oc1NCCN1CCOCC1`, the inhibition is -1.99% (inactive).
Consider `N#CC(C#N)=CN=c1ccn(Cc2ccc(Cl)cc2Cl)cc1`, for which the inhibition is -0.58% (inactive).
As for `Cc1oc(-c2ccccc2F)nc1CS(=O)CC(=O)NCCN1CCCCC1C` (stereo unspecified), the inhibition is -1.66% (inactive).
Take `COC(=O)C1(CCSC)NC(c2ccc(OC)cc2OC)C2C(=O)N(c3cccc(C(C)=O)c3)C(=O)C21` (stereo unspecified): the inhibition is 1.37% (inactive).
In the case of `Cc1ccc(S(=O)(=O)N(C)CC(=O)OCC(=O)N2CC(=O)Nc3ccccc32)cc1`, the inhibition is 0.54% (inactive).
Take `O=C(Nc1ccccc1C(=O)N1CCOCC1)C1CCC(=O)N1C1CCCC1` (stereo unspecified): the inhibition was 0.4% (inactive).
With `CCCCCC(=O)Nc1ccc(S(=O)(=O)Nc2ccc(Cl)nn2)cc1`, the inhibition was -0.48% (inactive).
To `N#Cc1ccc(N2Cc3ccccc3/C2=N/C(=O)Nc2ccc(Cl)cc2)cc1` belongs -0.15% (inactive); to `Cn1cccc1-c1nc2ccccc2n1C`, 28.6% (active).
For `CC(C)(C)c1cc2cccnc2n1Cc1cccc(F)c1`, the inhibition is 3.01% (inactive).
In the case of `O=C(Nc1ccc(F)cc1)c1cccnc1N1CCOCC1`, the inhibition was 1.16% (inactive).
Take `Cc1ccc(S(=O)(=O)N2C[C@]3(O)C[C@@H]4C(=O)N(c5ccccc5)C(=O)[C@@H]4C[C@]3(OC(=O)NC3CC3)C2)cc1`: the inhibition was 0.49% (inactive).
For `CCCCn1c(SCc2ncc(-c3ccccc3)o2)nc2cc(S(N)(=O)=O)ccc21`, the inhibition is -3.35% (inactive).
To `CC(Sc1sc(=S)sc1SC(C)C(=O)O)C(=O)O` (stereo unspecified) belongs -1.78% (inactive); to `Cc1ccc(C2Nc3ccccc3C(=O)N2CCN2CCNC2=O)cc1` (stereo unspecified), 95.6% (active); to `CC1CCN(C(=O)Cn2nnnc2CN2CCOCC2)CC1`, -0.01% (inactive).
For the compound `CCOC(=O)NN1C(=O)c2ccccc2NC1c1ccccc1O` (stereo unspecified), the inhibition was 26.2% (inactive).
Turning to `Cc1csc(NC(=O)C2CCN(S(=O)(=O)c3ccccc3)CC2)n1`, the inhibition was -1.66% (inactive).
To `CC1(C)C(=O)CCC2(C)C1=CCC1C2C(=O)CC2(C)C1CCC2(O)C(=O)CO` (stereo unspecified) belongs 1.52% (inactive).
For `CC(C)(C)C(=O)NC1CC2CCCC(C1)N2C(=O)Nc1ccccc1F` (stereo unspecified), the inhibition is -0.96% (inactive).
Turning to `Cc1nc2ccc(NC(=O)N3CCC(c4ccccc4)C3)cc2nc1C` (stereo unspecified), the inhibition is 72.4% (active).
As for `CC(=O)Oc1ccc(C(C)=O)c2c1OCCO2`, the inhibition is 5.05% (inactive).
In the case of `Cn1cncc1COC(=O)c1ccc(Cl)cc1` it was 3.05% (inactive).
Consider `COc1cc(C(=O)OC2CCOC2=O)c([N+](=O)[O-])cc1OC` (stereo unspecified), for which the inhibition was 1.88% (inactive).
As for `CC(C)c1ccc(C(=O)OC2CCOC2=O)cc1` (stereo unspecified), the inhibition was -2.02% (inactive).
To `CCOC(=O)c1c(CN2CCOCC2)n(-c2ccccc2)c2ccc(O)cc12` belongs -1.31% (inactive); to `CC1(C)Cc2c(sc3nc(SCC(=O)NCc4ccccc4)n(-c4ccccc4)c(=O)c23)CS1`, 1.67% (inactive); to `Cc1ccc(S(=O)(=O)N2CCN(C(=O)c3ccccc3-c3nc4ccccc4s3)CC2)c(C)c1`, 1.65% (inactive).
For the compound `CCOC(=O)N1CCC(NC(=O)c2cnn3ccccc23)CC1`, the inhibition is 30.3% (active).
Regarding `CCNC(=O)c1cccc(NC(=O)C2CC(=O)N(CCc3ccccc3)C2)c1` (stereo unspecified), the inhibition is 3.18% (inactive).
As to `Cc1ccc(N2C(=O)C3N=NN(CC(=O)N4N=C(c5cccc6ccccc56)CC4c4ccccc4)C3C2=O)cc1` (stereo unspecified), the inhibition is 11.4% (inactive).
Consider `CN1C(=O)c2ccc(NC(=O)c3c(F)c(F)c(F)c(F)c3F)cc2C1=O`, for which the inhibition is 37.5% (active).
Regarding `O=C(O)c1ccccc1-c1cccc2nncn12`, the inhibition was 4.68% (inactive).
To `CCCCC(CC)CNC(=O)CCCCn1c(=O)[nH]c2ccsc2c1=O` (stereo unspecified) belongs -2.17% (inactive).
As to `Fc1ccc(CSc2nnc(-c3cc4c(s3)-c3ccccc3CC4)o2)cc1`, the inhibition was 154% (active).
For `CCOC(=O)c1c(S(=O)(=O)Nc2ccc(CN3CCC(C)CC3)cc2)c(C)n(C)c1C`, the inhibition is 1.42% (inactive).
As for `O=C(Cc1ccccc1)N1N=C(c2ccncc2)CC1(O)C(F)(F)F` (stereo unspecified), the inhibition was -4.28% (inactive).
Consider `CCc1nc2ccccc2c(C(=O)OC2CCCCC2=O)c1C` (stereo unspecified), for which the inhibition was 0.09% (inactive).
As for `CN(C(=O)COc1ccccc1)c1nnc(-c2ccncc2)s1`, the inhibition was 53.2% (active).
`COc1cccc(NC(=O)CN(C)C(=O)CSC(=S)N2CCCC2)c1`: the inhibition was 3.18% (inactive).
With `Cn1cccc1C(C#N)c1ccccc1C#N` (stereo unspecified), the inhibition was -1.4% (inactive).
To `C#CCSc1nnc(-c2sc3ccccc3c2Cl)o1` belongs 4.19% (inactive); to `CCN(C(=O)c1cc([N+](=O)[O-])ccc1NCc1cccnc1)c1ccccc1`, 2.57% (inactive).
`O=C(Cc1cccs1)N(CC1CCCO1)C1(C(=O)NC2CCCCC2)CCCCC1` (stereo unspecified): the inhibition is -1.48% (inactive).
Consider `O=C(COC(=O)/C=C/c1ccc(Cl)cc1)NC1CCS(=O)(=O)C1` (stereo unspecified), for which the inhibition is -2.05% (inactive).
Turning to `CCc1nnc(NC(=O)CSc2nc3ccccc3c(=O)n2CCCOC)s1`, the inhibition was -4.95% (inactive).
For the compound `COc1ccc(S(=O)(=O)Nc2cccc3c2O[C@H](CN(C)S(=O)(=O)c2ccc(OC)cc2)[C@@H](C)CN([C@H](C)CO)C3=O)cc1`, the inhibition is 0.3% (inactive).
To `CCOC(=O)c1sc2nc(C)nc(Nc3ccc(OC)c(OC)c3)c2c1C` belongs 0.66% (inactive); to `COc1cc(OC)c(S(=O)(=O)Nc2ccccc2C(=O)O)cc1S(=O)(=O)Nc1ccccc1C(=O)O`, 30.9% (active).
Consider `CC1CN(/C=C/C(=O)C(F)(F)F)CC(C)O1` (stereo unspecified), for which the inhibition is -2.87% (inactive).
In the case of `CCOC(=O)N1CCC(NC(=O)CCc2cn(C)c3ccccc23)CC1` it was 8.05% (inactive); in that of `COc1ccc(C(C(=O)NC2CCCC2)N(CCCO)C(=O)Cn2nnc(-c3ccc(C)o3)n2)cc1` (stereo unspecified), 0.22% (inactive).
To `Cc1cccn2c(=O)c3cc(C(=O)NC4CCCCC4)sc3nc12` belongs 9.42% (inactive); to `C=CCOc1cccc(CNCc2cccnc2)c1`, -1.51% (inactive); to `CC1(C)CC(=O)c2cc(OCC(=O)NCC3CCCO3)ccc2O1` (stereo unspecified), 78.8% (active).
For the compound `Cc1cc(N2C(=O)c3ccc(C(=O)NCc4ccccc4)cc3C2=O)no1`, the inhibition is 0.51% (inactive).
As for `COc1cccc(NC(=O)CN(C)C(=O)/C=C/c2cc(OC)ccc2OC)c1`, the inhibition is 57.2% (active).
Take `O=C(O)CCc1nc2cc(Cl)ccc2n(Cc2ccccc2)c1=O`: the inhibition was 1.59% (inactive).
For `CCc1cc(C(c2ccccc2OC)N2CCOCC2)c(NC(=O)c2ccccc2)s1` (stereo unspecified), the inhibition is -1.6% (inactive).
Regarding `CCCCNC(=O)c1ccccc1NC(=O)C1=C(C)OCCS1`, the inhibition was 1.28% (inactive).
Turning to `O=C1CC2(CCN(C(=O)COc3ccc(F)cc3)CC2)Oc2ccccc21`, the inhibition was 6.06% (inactive).
Turning to `O=c1[nH]c(-c2ccccc2)c(-c2ccccc2)[nH]1`, the inhibition was 133% (active).
In the case of `CCN1C(=O)N[C@@H](c2ccccc2)[C@H](C(C)=O)[C@H]1C` it was 1.5% (inactive); in that of `O=C(CNC(=O)OCc1ccccc1)NC1CCCCNC1=O` (stereo unspecified), 0.55% (inactive); in that of `O=C(O)c1cccc(S(=O)(=O)N2CC=C(c3ccccc3)CC2)c1`, 0.87% (inactive).
On to `CCOC(=O)C1CCN(C(=O)/C=C/c2cc(OC)c(OC)c(OC)c2)CC1`, for which the inhibition was 6.09% (inactive).
To `Cc1c(C)c2ccc(OCC(=O)N3CCC(C(=O)O)CC3)c(C)c2oc1=O` belongs 119% (active); to `CCC(C)n1[nH]c(=O)c2c(C)cc(C)nc21` (stereo unspecified), 2.95% (inactive).
In the case of `CC(=O)N1C(=O)C2(Nc3ccccc3N2)c2ccccc21`, the inhibition is 6.98% (inactive).
Take `CN(C)S(=O)(=O)c1ccc(NC(=O)N2CCOCC2)cc1`: the inhibition was 3.98% (inactive).
For the compound `O=C(COC(=O)CNS(=O)(=O)c1ccc(F)c(F)c1F)NC1CCCC1`, the inhibition was -3.58% (inactive).
As to `Cc1ccc(NS(=O)(=O)c2cccs2)cc1S(=O)(=O)N1CCCCCC1`, the inhibition is -1.86% (inactive).
Regarding `O=S(=O)(c1cccc(-c2nnc(SC(F)F)n2-c2ccccc2)c1)N1CCCCC1`, the inhibition was 5.7% (inactive).
In the case of `CCOC(=O)NN1C(=O)c2ccccc2NC1c1cccc(O)c1` (stereo unspecified), the inhibition is 31.7% (active).
To `COc1ccc(-c2cc(C(=O)Nc3ccccc3O)c3ccccc3n2)cc1` belongs 28.8% (active).
As to `Cc1ccc(C(=O)NNC(=O)CSc2nnc3ccccn23)cc1`, the inhibition was 0.48% (inactive).
Turning to `Cc1ccc(C)c(-n2cc(CN3CCN(C(=O)c4ncn[nH]4)CC3)c(-c3ccccc3)n2)c1`, the inhibition was -1.74% (inactive).
In the case of `COc1ccc(C2C(C#N)=C(N)N(c3ncn[nH]3)C3=C2C(=O)CCC3)cc1` (stereo unspecified), the inhibition is 3.59% (inactive).
Regarding `CSCC[C@H](NC(=O)NC1CCCC1)C(=O)O`, the inhibition is -1.95% (inactive).
Take `COc1ccc2nc(-c3ccccn3)ccc2c1`: the inhibition is 77.3% (active).
As to `O=C(NC1CC1)C(Cc1ccccc1)NS(=O)(=O)c1ccccc1F` (stereo unspecified), the inhibition is 2.61% (inactive).
In the case of `CN(CCOc1ccccc1)Cc1nc2cc(Cl)ccc2c(=O)[nH]1`, the inhibition is 7.42% (inactive).
Consider `OCCNc1nc2ccccc2n1-c1ncnc2sc3c(c12)CCC3`, for which the inhibition is 3.23% (inactive).
To `Cc1ccc(Cc2c(-c3ccc(C)cc3)nc3c4ccccc4ccn23)cc1` belongs 4.37% (inactive); to `CCNC(=S)N(CCN(CC)CC)Cc1cc2cc3c(cc2[nH]c1=O)OCO3`, 32.3% (active).
As to `O=C(NC1CCCC1)C(c1ccco1)N(C(=O)c1ccco1)c1ccc(F)cc1` (stereo unspecified), the inhibition was -0.27% (inactive).
For the compound `CC(C)N(Cc1nnc(-c2ccccc2Br)o1)C(=O)c1cc(Cl)nc2ccccc12`, the inhibition is 2.07% (inactive).
As to `CN1CCN(c2ccc([N+](=O)[O-])c(Sc3nc4ccccc4[nH]3)c2)CC1`, the inhibition is -3.38% (inactive).
Consider `CCOCCCNC(=O)C(NC(=O)c1ccccc1O)c1ccccc1` (stereo unspecified), for which the inhibition is 43.8% (active).
In the case of `CCOc1ccc(C(CC(=O)O)NC(=O)C23CC4CC(CC(C4)C2)C3)cc1OC` (stereo unspecified), the inhibition is -2.94% (inactive).
With `O=S1(=O)CCOC[C@H](Cc2ccccc2)N1Cc1ccccc1Br`, the inhibition is -3.56% (inactive).

What is called inhibition is the drop in the measured response relative to a control, in per cent.
